Assay results published in PubChem BioAssay (NCI).
The panel holds about 79,000 compounds, 15% with a hit somewhere; the sample as a whole holds those more often. Unmarked numbers belong to inactive results. Rule as the data show it: active = growth inhibition above about 70%; inactive = the rest. Where a SMILES comes first, the peptide text is derived from it. The star is where a group is joined. Boc = CC(C)(C)OC(=O)*

experiment: NCI Yeast Anticancer Drug Screen. Data for the cln2 rad14 strain (AID 165);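 also: 0% = growth equal to vehicle treated cultures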; details: S. cerevisiae cln2 rad14 strain, at 50.0 µM, stronger effect = higher value
Outline: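 Yeast strain cln2 rad14, bearing defects in cell cycle control and DNA repair, serves as the test system; values reflect growth inhibition compared with vehicle.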

Structure (SMILES)	growth inhibition [%]
CC(=O)CC(=O)Nc1cccc(O)c1	11.8
Nc1ccc(S(=O)(=O)N(CCO)CCO)cc1	-6.95
CCOP(=O)(OCC)C(Cc1cn(S(=O)(=O)c2ccc(C)cc2)cn1)C(=O)O (stereo not given)	16.2
Cc1ncc(CSC(=N)N)n1Cc1ccccc1	-17.6
CC(C)(Nc1nc2c(ncn2C2OC(CO)C(O)C2O)c(=O)[nH]1)P(=O)(O)O (stereo not given)	11.1
O=C(O)c1c(Br)c(Br)c(Br)c(Br)c1C1c2ccc(O)cc2Oc2cc(O)ccc21	-7.75
Cc1cccc2c1Oc1ccccc1C2N1C(=O)/C(=C/c2ccc(Cl)c(Cl)c2)SC1=S (stereo not given)	33.8
Cc1cc2c(C)n(Cc3ccc(Cl)cc3Cl)nc2c(C#N)c1C	20.2
ClC1=C(Cl)C2(Cl)C3C(CC4C3C3(Cl)C(Cl)=C(Cl)C4(Cl)C3(Cl)Cl)C1(Cl)C2(Cl)Cl (stereo not given)	-32.1
Cc1ccc(CCCC(=O)O)cc1C	10.6
C(=C\CSc1ccccn1)/CSc1ccccn1	18.6
Fc1ccc(CC(F)F)cc1	4.6
CC(=O)OC1/C=C(\C)C(OC(C)=O)C/C=C(/C)CCC2C(/C=C/C1=O)C2(C)C (stereo not given)	64.1
c1cc2nc(c1)CSCCCCCCCCSC2	-10.1
COc1c(C)c(C)c(Br)c(C)c1C	15.6
C=C(CN(C)C)C1(c2ccccc2)CC2(CCCC2)C(=O)O1 (stereo not given)	-4.75
Cc1ccc(-c2nc3ccccc3cc2N)cc1	-14
Cc1cccc(N=Nc2c(C)nc(N)nc2C)c1C	-37.6
CCC1(O)CC2CN(CCc3c([nH]c4ccccc34)C(C(=O)OC)(c3cc4c(cc3OC)N(C)C3C(O)(C(N)=O)C(O)C5(CC)C=CCN6CCC43C65)C2)C1 (stereo not given) (tested in a mixture with another compound)	2.7
Nc1nc(N)nc(C2CC3C=CC2C3)n1 (stereo not given)	-10

Structure (SMILES)	growth inhibition [%]
COc1ccccc1/C=N/NC(=O)CCCCCCCCC(=O)N/N=C/c1ccccc1OC	-11.2
Nc1ccc2c(c1)C(=O)N(OS(=O)(=O)c1ccccc1)C2=O	41
O=C(C[n+]1csc2ccccc21)c1ccc(-c2ccccc2)cc1	-3.05
CN1C(=O)N/C(=C\c2ccc(S(=O)(=O)N/N=C\C(O)C(O)C(O)CO)cc2)C1=O (stereo not given)	4.15
Clc1ccc2c(Cl)ncnc2c1I	3
CCCCn1[nH]c(=O)ccc1=O	11.4
CCCCCCCCC(=O)OCC(=O)c1ccc(-c2ccccc2)cc1	-7.85
CC(C)(C)C([O-])=C1C(=O)c2ccccc2C1=O.CC(C)(C)C([O-])=C1C(=O)c2ccccc2C1=O.CC[O-].CC[O-].[Ti+4]	47.3
Cc1cc([N+](=O)[O-])c(Cl)cc1Cl	26.5
CC12CCC(CC1)C(C)(C)N=C(N)S2	-18
Clc1ccc(N=Cc2ccc(C=Nc3ccc(Cl)c(Cl)c3)cc2)cc1Cl	11
CCCC(=O)Oc1cccc(C)c1	14.6
CCCCCCCCCCCC(=O)NC(=S)Nc1cc(OC)ccc1OC	-47.3
CCCCN1CCNC1=S	-10.6
CCOC(=O)C(CC(C)C)NC(=O)C(Cc1ccccc1)NC(=O)CNC(=O)OC(C)(C)C (stereo not drawn) (Boc-Gly-Phe-Leu-OEt; configuration not given here)	-11.7
Cc1ccc(S(=O)(=O)Oc2c(Cl)c(Cl)c(Cl)c(Cl)c2Cl)cc1	-15.3
CC1CC2C3(C1)CC(C(=O)OC3=O)C2(C)C (stereo not given)	-37.4
S=c1[nH]c(=S)c2[nH]cnc2[nH]1	-7.35
COc1ccc2cc(C(C)C(O)c3cc(F)c(F)c(F)c3F)ccc2c1 (stereo not given)	0.15
C=CCNC(=O)c1ccc[n+](CC(=O)Nc2ccccc2)c1	9.8
